The results in this text go back to PubChem BioAssay AID489028 (Sanford-Burnham Center for Chemical Genomics, 2010).

The campaign covered roughly 10,000 compounds. About 5,600 (56%) were called active. The set was probably picked from earlier hits. The list is a sample of the results. Values without a mark were called inactive. Rule as the data show it: active = inhibition above about 40%; inactive = the rest.

In general, inhibition refers to the change of the read-out against control, counted positive when it falls.

The target of the assay is Protein Mdm4 (Homo sapiens) + E3 ubiquitin-protein ligase Mdm2 (Homo sapiens) (UniProt O15151+Q00987). As to the kind of experiment: inhibition of human Mdm2/MdmX pairing – luminescence, single concentration, confirmation (AID 489028). The following applies: Mdm2-MdmX binding, luminescent assay; at 8 µM; stronger effect = higher value.
Sequence of Protein Mdm4 (Homo sapiens) + E3 ubiquitin-protein ligase Mdm2 (Homo sapiens) (O15151 whole entry, looked up): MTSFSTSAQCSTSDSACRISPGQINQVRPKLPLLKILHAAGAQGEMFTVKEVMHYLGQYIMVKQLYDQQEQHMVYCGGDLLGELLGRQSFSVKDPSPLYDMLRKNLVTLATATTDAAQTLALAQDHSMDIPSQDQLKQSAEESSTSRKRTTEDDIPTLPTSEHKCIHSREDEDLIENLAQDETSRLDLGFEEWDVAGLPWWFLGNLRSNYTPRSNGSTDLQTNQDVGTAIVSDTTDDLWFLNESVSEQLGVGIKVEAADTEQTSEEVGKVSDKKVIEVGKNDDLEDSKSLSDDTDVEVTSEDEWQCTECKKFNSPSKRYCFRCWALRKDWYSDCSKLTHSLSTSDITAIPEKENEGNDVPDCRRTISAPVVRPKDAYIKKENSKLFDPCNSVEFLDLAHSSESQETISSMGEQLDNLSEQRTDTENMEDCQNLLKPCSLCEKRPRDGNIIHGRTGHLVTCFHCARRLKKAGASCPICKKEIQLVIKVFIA
Sequence of Protein Mdm4 (Homo sapiens) + E3 ubiquitin-protein ligase Mdm2 (Homo sapiens) (Q00987 whole entry, looked up): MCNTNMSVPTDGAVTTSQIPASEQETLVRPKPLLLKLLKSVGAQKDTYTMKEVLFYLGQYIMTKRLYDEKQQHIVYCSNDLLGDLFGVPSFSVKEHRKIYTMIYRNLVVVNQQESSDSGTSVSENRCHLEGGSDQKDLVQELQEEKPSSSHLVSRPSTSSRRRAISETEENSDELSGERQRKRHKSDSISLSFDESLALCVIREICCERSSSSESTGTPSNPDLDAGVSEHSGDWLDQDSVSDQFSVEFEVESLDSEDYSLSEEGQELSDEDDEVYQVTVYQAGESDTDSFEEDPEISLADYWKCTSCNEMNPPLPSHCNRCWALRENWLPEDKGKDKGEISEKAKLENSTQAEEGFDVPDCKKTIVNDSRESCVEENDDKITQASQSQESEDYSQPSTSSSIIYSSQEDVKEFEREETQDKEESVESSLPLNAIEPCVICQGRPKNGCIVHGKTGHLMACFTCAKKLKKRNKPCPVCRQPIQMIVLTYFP
For `COc1ccc(/C=C/C(=O)Nc2ccc(C34CC5CC(CC(O)(C5)C3)C4)cc2)cc1OC`, the inhibition was 36.9%.

For the compound `Cc1c(C(=O)N/N=C/c2ccccc2)[nH]c2c([N+](=O)[O-])cccc12`, the inhibition was 62.2% (active).

For the compound `CC[C@]1(C(=O)OC)[C@H]2C(=O)N(Cc3ccccc3)C(=O)[C@H]2[C@H]2CN=C(SCc3ccc(Cl)cc3)N21`, the inhibition was 99.7% (active).

As for `Cc1cc(C)c2[nH]c(=O)c(CN(Cc3ccccc3)C(=S)NCCCN(C)C)cc2c1`, the inhibition was 37%.

On to `CCOc1cc(/C=C/c2nc3ccccc3c(=O)[nH]2)cc(Br)c1OC`, for which the inhibition was 69.5% (active).

For the compound `CCOc1ccc(C2c3[nH]c4ccccc4c3CCN2Cc2cccn2-c2ncccn2)cc1` (stereo not drawn), the inhibition was 32.3%.

In the case of `COc1cc2c(cc1OC)C(C)N(S(=O)(=O)c1cnc(Cl)c(Cl)c1)CC2` (stereo not drawn), the inhibition was 58.1% (active).

For `COc1ccc(CNC(=O)C(c2ccc(O)cc2)N(Cc2ccco2)C(=O)c2snc(C(N)=O)c2N)cc1` (stereo not drawn), the inhibition is 45% (active).

In the case of `C=CCn1c(C)cc(C(=O)CN2C(=O)c3ccccc3C2=O)c1C`, the inhibition is 68% (active).

Take `Cc1ccc2nc(-c3ccncc3)cc(C(=O)Nc3ccc4c(c3)OCCO4)c2c1`: the inhibition is 57% (active).

`COC(=O)c1sc(-c2ccc(C(C)(C)C)cc2)cc1NC(=O)/C=C/C(=O)O`: the inhibition is 52.6% (active).

With `Cc1c(CN2CCC(CO)(CCOc3ccccc3)CC2)[nH]c2ccc(Cl)cc12`, the inhibition is 75.5% (active).

Take `CC(NC(=O)Nc1ccccc1)C(c1cccs1)N1CCN(c2ccccc2)CC1` (stereo not drawn): the inhibition is 70.3% (active).

Take `O=[N+]([O-])c1ccc(Oc2ccc(F)cc2Br)c2ccncc12`: the inhibition was 53.5% (active).

As to `CC(C)Oc1c(Br)cc(Br)cc1/C=N/NC(N)=S`, the inhibition was 15.2%.

On to `COc1cc(OC)c(OC)cc1/C=N/Nc1ncnc2c1[nH]c1ccc(C)cc12`, for which the inhibition is 27%.

With `COc1ccc(/C=C2\SC(=S)N(CCC(=O)Nc3ccccn3)C2=O)cc1OC`, the inhibition was 54.1% (active).

With `Cc1ccc(Nc2cc(=O)n(C3CCCCC3)c(=O)[nH]2)cc1C`, the inhibition was 19.4%.

Turning to `CC1=CC(C)(C)Nc2ccc(OC(=O)CN3C(=O)C4CCCCC4C3=O)cc21` (stereo not drawn), the inhibition was 9.75%.

With `CC[C@H]1CN2CCc3cc(OC)c(OC)cc3[C@@H]2C[C@@H]1C[C@H]1NCCc2cc(OC)c(OC)cc21`, the inhibition is 99.8% (active).

Take `COc1ccc(C(=O)NC(=S)NNC(=O)CCc2ccccc2)cc1`: the inhibition is 4.55%.

On to `COc1ccc(-c2cc(C3CCN(c4ncccc4[N+](=O)[O-])CC3)[nH]n2)cc1`, for which the inhibition is 24.6%.

Regarding `COc1ccc(-c2nn(C)c(=O)c3ccccc23)cc1NC(=O)COc1ccccc1`, the inhibition was 41.5% (active).

As for `CCOC(=O)c1c(-c2ccc(C)cc2C)csc1NC(=O)CSc1nnnn1C`, the inhibition is 51% (active).

Consider `CN(C)c1ccnc2sc3c(=O)n(Cc4ccccc4)cnc3c12`, for which the inhibition was 64.7% (active).

For the compound `Cn1nc(-c2ccccc2)c(CSc2cccc(Cl)c2)c1Cl`, the inhibition is 48.5% (active).

For `O=C(/C=C/c1ccc(OCc2c(F)cccc2Cl)cc1)N1CCOCC1`, the inhibition was 66.7% (active).

In the case of `O=C(NCC1CCCO1)c1cc2c([nH]c3ccccc32)c(-c2ccc(F)cc2)n1` (stereo not drawn), the inhibition is 61.5% (active).

In the case of `CCCc1ccc(OCC(=O)NNC(=S)NC(=O)c2ccco2)cc1`, the inhibition was 23.9%.

For `CC(=O)c1ccc(Oc2cc(C)nc(-n3nc(C)cc3C)n2)cc1`, the inhibition is 51.8% (active).

Consider `CNC[C@H](CC1CCCCC1)NC[C@H](NCCC1CCCC1)[C@H](C)O`, for which the inhibition was 77% (active).

As to `CC1CN(C(=O)CCC(=O)NCCCN2CCC(Cc3ccccc3)CC2)c2cc(Cl)ccc2O1` (stereo not drawn), the inhibition is 56.8% (active).

Take `Cc1ccc2occ(/C=N/NC(=O)c3ccccc3C)c(=O)c2c1`: the inhibition was 65.8% (active).

On to `Cc1cccc(-c2oc3ccc(-c4ccc5c(c4)OCO5)cc3c2C#Cc2cncn2C)c1`, for which the inhibition is 30.1%.

For the compound `COc1ccccc1N(CC(=O)N/N=C(\C)c1ccccc1O)S(=O)(=O)c1ccc(C)cc1`, the inhibition was 60.6% (active).

Take `O=C(CN1C(=O)c2ccccc2S1(=O)=O)N1CCc2ccccc21`: the inhibition was 53% (active).

For `CCN(CC)CCC(c1cc(OC)c(OC)c(OC)c1)c1c(OC)cc(OC)c2c(-c3ccccc3)cc(=O)oc12` (stereo not drawn), the inhibition was 27.6%.

As to `CCc1ccc(-c2cc3c(=O)n(CC(=O)NCCCN4CCN(Cc5ccccc5)CC4)nc(C)n3n2)cc1`, the inhibition is 55.5% (active).

Regarding `CCOC(=O)c1cc(NC(=O)c2ccc(Cl)cc2)c(=O)oc1-c1ccccc1`, the inhibition is 35.2%.

Consider `CCCCNC(=O)C(C)N(CCN(C)C)C(=O)CCCN1C(=O)NC(c2ccc(Cl)cc2)C(C(=O)OCc2ccccc2)=C1C` (stereo not drawn), for which the inhibition is 15.1%.

Consider `COc1ccc(CCn2c(=N)c(C(=O)NCC3CCCO3)cc3c(=O)n4cccc(C)c4nc32)cc1OC` (stereo not drawn), for which the inhibition is 48.1% (active).

Consider `C=CCC[C@@H](Cc1ccc(F)cc1)C(=O)OC[C@H](Cc1c[nH]c2ccccc12)NC(=O)[C@@H](CC=C)CC(=O)N(CCO)Cc1ccccc1`, for which the inhibition was 21.8%.

In the case of `Cc1cccc(Nc2ccccc2C(=O)NCc2ccco2)c1C`, the inhibition was 43.1% (active).

As to `COc1ccccc1C(=O)NC(=S)NC12CC3CC(CC(C3)C1)C2`, the inhibition is 21.8%.

Turning to `O=C1c2ccccc2C2=Nc3ccccc3SC(c3ccccc3F)C12` (stereo not drawn), the inhibition was 23.8%.

Regarding `CCOc1cc(N2CCOCC2)c(OCC)cc1NC(=O)COc1cccc2cccnc12`, the inhibition is 80.8% (active).

For `O=C(/C=C/Sc1ncn[nH]1)c1ccc(Cl)cc1`, the inhibition was 80.4% (active).

As to `CCC1CCCCN1CCCNC(=O)c1cc2c(Cl)nc3ccccc3c2s1` (stereo not drawn), the inhibition is 26%.

Take `CCCOc1ccccc1C1CC(=O)Nc2cc3c(cc21)OCO3` (stereo not drawn): the inhibition is 61.9% (active).

Take `COC(=O)c1cc(NC(=O)c2nn(C)c(=O)c3ccccc23)cc(C(=O)OC)c1`: the inhibition is 3.8%.

`Cn1c(=O)n(C)c2cc(C(=O)Nc3ccc(Br)cc3)ccc21`: the inhibition was 35.1%.

Take `C=C(C)COc1ccc(-c2n[nH]c(C)c2-c2ccccc2)c(O)c1`: the inhibition is 2.2%.

In the case of `Cc1cccc(-n2ncc(Cl)c(Cl)c2=O)c1`, the inhibition is 87.5% (active).

Take `O=C(Nc1cccc(C(F)(F)F)c1)c1ccc(N2CCNCC2)c([N+](=O)[O-])c1`: the inhibition is 8.6%.

`CC[C@]1(O)CC2CN(CCc3c([nH]c4ccccc34)[C@@](C(=O)OC)(c3cc4c(cc3OC)N(C=O)[C@H]3[C@@](O)(C(=O)OC)[C@H](OC(C)=O)[C@]5(CC)C=CCN6CC[C@]43[C@@H]65)C2)C1` (stereo partly drawn): the inhibition is 58.4% (active).

In the case of `O=C(CCNC(=O)c1ccc(Cl)cc1)NC1CCCc2ccccc21` (stereo not drawn), the inhibition was 57.9% (active).

`CS(=O)(=O)c1ccc2nc(NC(=O)c3ccc(N4CCCC4=O)cc3)sc2c1`: the inhibition was 7.9%.

As to `CSc1nnc(NC(=O)c2nc(S(=O)(=O)Cc3ccc(C)cc3)ncc2Cl)s1`, the inhibition was 99% (active).

With `O=C(NCc1ccccc1)C1=C[C@@H](C2CCCCC2)C[C@@H](OCc2ccc(CO)cc2)O1`, the inhibition was 32.2%.

In the case of `Cc1ccc(-c2cn3cc(C)ccc3n2)cc1`, the inhibition was 81.3% (active).

Turning to `O=C(NCC#CCSc1nnc(-c2cccc3ccccc23)o1)c1cccs1`, the inhibition is 83.7% (active).

In the case of `CC1=C/C(=N\OS(=O)(=O)c2ccccc2)C=CC1=O`, the inhibition was 45.8% (active).

In the case of `O=C(CCCN1C(=O)/C(=C\c2ccco2)SC1=S)Nc1cccc2ccccc12`, the inhibition is 94.5% (active).

As for `COc1ccc(C2C(C#N)=C(N)Oc3cc(N)ccc32)cc1OC` (stereo not drawn), the inhibition is 9.6%.

Turning to `CCCCNC(=O)C(C)N(CCN(C)C)C(=O)CCCCCN1C(=O)NC(c2ccc(Cl)cc2)C(C(=O)OCc2ccccc2)=C1C` (stereo not drawn), the inhibition was 49.5% (active).

For the compound `Cc1ccc(Cc2cnc(NC(=O)/C(C#N)=C/c3ccc(-c4cccc([N+](=O)[O-])c4)o3)s2)cc1`, the inhibition is 6.4%.

As to `Cc1cc(C)c2c(-c3ccc(F)cc3)c(C#N)c(=O)n(C)c2n1`, the inhibition was 12%.

Turning to `O=C(CCCN1C(=O)/C(=C/c2ccco2)SC1=S)Nc1ccccc1`, the inhibition was 70.8% (active).

In the case of `CN(NC(=O)c1ccccc1F)c1nc(C(F)(F)F)nc2ccccc12`, the inhibition is 57% (active).

For the compound `COc1cc(OC)c2c(-c3cccc(-c4cccc(N)c4)c3)cc(=O)oc2c1`, the inhibition was 52.7% (active).

For `O=C1CN(c2nc(-c3ccccc3)c3cc(Br)ccc3n2)c2ccccc2N1`, the inhibition was 16.2%.

Consider `CC[C@]1(C(=O)OC)[C@H]2C(=O)N(Cc3ccccc3)C(=O)[C@H]2[C@H]2CN=C(SCc3ccc(C#N)cc3)N21`, for which the inhibition is 98.8% (active).

Take `Oc1c(CN2CCN(c3ccc(F)cc3)CC2)cc(Cl)c2cccnc12`: the inhibition is 85.5% (active).

In the case of `CC(Nc1nc(N2CCCC2)nc2ccccc12)c1ccccc1` (stereo not drawn), the inhibition was 40.5% (active).

For the compound `Cc1ccc2sc(N(CCN(C)C)C(=O)/C=C/c3cccs3)nc2c1C`, the inhibition is 4.55%.

For the compound `O=C(CCCN1C(=O)/C(=C/c2ccccc2)SC1=S)Nc1ccc(O)cc1`, the inhibition was 93.9% (active).

On to `CN(C)CCCN(C(=O)c1ccc(S(=O)(=O)N2CCCCCC2)cc1)c1nc2cc3c(cc2s1)OCCO3`, for which the inhibition was 29.6%.

As to `O=C(Cn1nnc(-c2ccccc2)n1)N/N=C/c1ccc(-c2ccc(Cl)cc2)o1`, the inhibition was 55.2% (active).

With `O=C1/C(=C\c2ccccc2Cl)SC(=S)N1CCC(=O)N1CCCc2ccccc21`, the inhibition was 60.8% (active).

`CC(=O)/C(=N\Nc1ccc(Cl)cc1Cl)Sc1cccc2cccnc12`: the inhibition is 63% (active).

On to `CCOC(=O)/C=C/C(=O)OCC(=O)NC(c1ccccc1)c1ccccc1`, for which the inhibition was 74.5% (active).

In the case of `Cc1ccc(N(Cc2cc(=O)[nH]c3ccccc23)C(=O)CCl)cc1`, the inhibition was 74.9% (active).

For `NC(=O)c1sc2nc3c(c(-c4ccccc4)c2c1N)CCC3`, the inhibition is 68.7% (active).

In the case of `COc1cc(NC(=O)c2ccccc2NS(=O)(=O)c2ccc(Cl)s2)cc(OC)c1`, the inhibition is 76.4% (active).

`CCc1nn(-c2cc(Oc3cccc4ccccc34)nc(-c3ccccc3)n2)c(N)c1C#N`: the inhibition is 13.9%.

For `Cc1ccc(OCCOCCOc2ccc(Br)cc2/C=N\NC(=O)c2ccncc2)cc1`, the inhibition was 68% (active).

`Cc1ccccc1C(=O)N1CCN(c2ccc(NC(=O)c3cccs3)cc2)CC1`: the inhibition was 48.6% (active).

For the compound `CC(C)=CCCC1(C)C=Cc2c(ccc3c2[nH]c2cc(O)c(C)cc23)O1` (stereo not drawn), the inhibition is 20.9%.
